Data as given in PubChem BioAssay (EPA / NIEHS).
Calls of active or inactive are those of the source. Rule for the calls: active = hit-call score of the fitted dose curve at least 0.9, where 1 is the maximum; inactive = score below 0.9.

Key:
[1] = ATG_ISRE_CIS: Attagene CIS-FACTORIAL HepG2 Assay for human Interferon Regulatory Factor 1 (IRF1) binding to an Interferon-Stimulated Response Element (ISRE) (AID 2282948); settings: HepG2 ISRE cis-reporter (Attagene), mRNA transcription readout; actives raise or lower the signal
Procedure, shortened: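 Quantitation relies on labelled RT-PCR fragments separated by capillary electrophoresis. Human HepG2 cells bearing cis-promoter reporter constructs were treated 24 h; DMSO served as baseline for bidirectional fitting.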

[2] = ATG_M_32_CIS: Attagene CIS-FACTORIAL HepG2 Assay for M32 Transcription Factor (Internal Marker) (AID 2282949); settings: HepG2 Attagene cis-factorial M32 reporter, mRNA; actives raise or lower the signal;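 note: background control marker of the multiplexed CIS panel rather than a real target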
Procedure, shortened: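 Fluorescent capillary electrophoresis peaks of HpaI-digested, FAM-labelled RT-PCR reporter products give the signal. Source: transiently transfected human liver HepG2 cells, 24 h after chemical dosing; bidirectional fitting against DMSO.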

[3] = ATG_M_06_CIS: Attagene CIS-FACTORIAL HepG2 Assay for M06 Transcription Factor (Internal Marker) (AID 2282950); settings: HepG2 Attagene CIS-FACTORIAL M06 internal marker reporter; actives raise or lower the signal
Procedure, shortened: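 One of many multiplexed endpoints: HepG2 reporter mRNA after 24 h dosing, detected by RT-PCR and capillary electrophoresis fluorescence; gain or loss of signal analysed against DMSO.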

[4] = biological target: Hypoxia-inducible factor 1-alpha (Homo sapiens) (UniProt Q16665); assay: ATG_HIF1a_CIS: Attagene CIS-FACTORIAL HepG2 Assay for human Hypoxia Inducible Factor 1 (HIF1A) (AID 2282951); settings: HepG2 Attagene cis-factorial HIF1a reporter transcription; actives raise or lower the signal
Hypoxia-inducible factor 1-alpha (Homo sapiens), sequence (Q16665 whole entry, looked up): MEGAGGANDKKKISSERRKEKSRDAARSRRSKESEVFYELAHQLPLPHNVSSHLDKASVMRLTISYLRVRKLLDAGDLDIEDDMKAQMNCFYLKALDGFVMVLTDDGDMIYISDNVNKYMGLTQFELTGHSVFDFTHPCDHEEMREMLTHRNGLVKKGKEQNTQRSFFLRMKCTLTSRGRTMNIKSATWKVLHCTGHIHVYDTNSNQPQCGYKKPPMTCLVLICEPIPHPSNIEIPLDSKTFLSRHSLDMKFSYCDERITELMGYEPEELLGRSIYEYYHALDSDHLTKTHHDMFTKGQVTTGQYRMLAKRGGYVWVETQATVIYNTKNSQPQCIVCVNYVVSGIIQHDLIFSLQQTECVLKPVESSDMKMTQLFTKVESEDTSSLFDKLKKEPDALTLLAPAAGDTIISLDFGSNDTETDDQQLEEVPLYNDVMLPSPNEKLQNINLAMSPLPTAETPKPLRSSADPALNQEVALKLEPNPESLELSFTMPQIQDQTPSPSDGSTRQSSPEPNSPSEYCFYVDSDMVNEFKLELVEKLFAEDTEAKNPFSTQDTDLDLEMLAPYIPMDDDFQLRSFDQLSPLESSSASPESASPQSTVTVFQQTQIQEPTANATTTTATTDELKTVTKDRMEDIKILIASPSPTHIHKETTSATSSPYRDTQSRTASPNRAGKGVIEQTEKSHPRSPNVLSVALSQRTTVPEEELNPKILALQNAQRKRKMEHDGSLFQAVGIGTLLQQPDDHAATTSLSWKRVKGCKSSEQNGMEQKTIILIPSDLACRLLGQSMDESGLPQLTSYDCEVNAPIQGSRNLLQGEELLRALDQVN
Procedure, shortened: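 Dosed 24 h, transfected HepG2 cells yielded total RNA whose reporter transcripts were RT-PCR-amplified and sized by capillary electrophoresis using fluorescent labelling; DMSO defined baseline, with gain and loss of signal both fitted.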

[5] = biological target: Hepatocyte nuclear factor 6 (Homo sapiens) (UniProt Q9UBC0); assay: ATG_HNF6_CIS: Attagene CIS-FACTORIAL HepG2 Assay for human Hepatocyte Nuclear Factor 6 (HNF6) (AID 2282952); settings: HepG2 Attagene cis-factorial HNF6 reporter transcription; actives raise or lower the signal
Hepatocyte nuclear factor 6 (Homo sapiens), sequence (Q9UBC0 whole entry, looked up, the tested form may be a part): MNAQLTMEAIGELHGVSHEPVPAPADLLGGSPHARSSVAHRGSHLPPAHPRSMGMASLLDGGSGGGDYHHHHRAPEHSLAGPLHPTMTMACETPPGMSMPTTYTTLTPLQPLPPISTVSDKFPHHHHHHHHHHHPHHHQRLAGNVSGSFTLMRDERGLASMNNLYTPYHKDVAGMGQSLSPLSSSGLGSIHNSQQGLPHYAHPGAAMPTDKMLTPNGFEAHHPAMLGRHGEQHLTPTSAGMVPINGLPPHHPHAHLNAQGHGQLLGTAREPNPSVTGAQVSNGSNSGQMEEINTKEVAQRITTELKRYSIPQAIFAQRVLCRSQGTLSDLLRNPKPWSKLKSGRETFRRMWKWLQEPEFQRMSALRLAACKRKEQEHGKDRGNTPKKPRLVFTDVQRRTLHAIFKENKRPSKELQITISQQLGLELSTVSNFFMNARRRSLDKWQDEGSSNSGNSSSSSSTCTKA
Procedure, shortened: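 HepG2 cells transiently transfected with cis-element-driven multiplexed reporter units measuring endogenous transcription factor activity. After 24 h exposure, reporter mRNA quantified by RT-PCR, FAM-labelled fragments and capillary electrophoresis; bidirectional fitting versus DMSO.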

[6] = biological target: Heat shock factor protein 1 (Homo sapiens) (UniProt Q00613); assay: ATG_HSE_CIS: Attagene CIS-FACTORIAL HepG2 Assay for human Heat Shock Transcription Factor 1 (HSE) (AID 2282953); settings: HepG2 HSE cis-reporter, Attagene RNA transcription; actives raise or lower the signal
Heat shock factor protein 1 (Homo sapiens), sequence (Q00613 whole entry, looked up): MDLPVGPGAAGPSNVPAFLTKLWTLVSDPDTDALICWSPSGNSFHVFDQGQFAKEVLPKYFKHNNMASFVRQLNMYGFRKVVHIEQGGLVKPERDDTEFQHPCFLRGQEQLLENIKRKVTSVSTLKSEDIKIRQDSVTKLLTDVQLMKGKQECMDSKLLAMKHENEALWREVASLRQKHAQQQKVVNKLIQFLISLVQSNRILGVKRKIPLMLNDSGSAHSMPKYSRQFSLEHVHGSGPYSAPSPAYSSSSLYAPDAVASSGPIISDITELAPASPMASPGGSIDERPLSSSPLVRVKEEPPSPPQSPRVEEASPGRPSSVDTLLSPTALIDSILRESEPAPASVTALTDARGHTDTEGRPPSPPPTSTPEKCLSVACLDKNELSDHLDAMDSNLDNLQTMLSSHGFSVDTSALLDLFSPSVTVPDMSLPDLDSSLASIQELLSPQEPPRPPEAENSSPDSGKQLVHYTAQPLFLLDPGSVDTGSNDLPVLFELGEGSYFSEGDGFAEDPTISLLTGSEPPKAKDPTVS
Procedure, shortened: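 Using HepG2 with transfected cis-driven reporter constructs, compound effects on endogenous factor activity are scored as reporter mRNA change at 24 h. Detection: RT-PCR, HpaI digestion, capillary electrophoresis; bidirectional fitting to DMSO.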

[7] = ATG_MRE_CIS: Attagene CIS-FACTORIAL HepG2 Assay for human Metal Responsive Element (MRE) (AID 2282954); settings: HepG2 MRE cis-reporter transcription, Attagene multiplex; actives raise or lower the signal
Procedure, shortened: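 Transient MRTU transfection of HepG2 (FuGene 6); 24 h dosing; total RNA → oligo(dT) RT, PCR, 6-FAM primer extension, HpaI cut, CE. Bidirectional fit vs DMSO.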

[8] = ATG_PBREM_CIS: Attagene CIS-FACTORIAL HepG2 Assay for human Phenobarbital-responsive Enhancer Module (PBREM) (AID 2282955); settings: HepG2 PBREM cis-reporter, Attagene multiplexed transcription; actives raise or lower the signal
Procedure, shortened: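 Transfected liver-derived HepG2 cells exposed 24 h; PBREM reporter transcript quantified via RT-PCR and capillary electrophoresis, with activity in either direction referenced to DMSO.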

[9] = biological target: Paired box protein Pax-6 (Homo sapiens) (UniProt P26367); assay: ATG_Pax6_CIS: Attagene CIS-FACTORIAL HepG2 Assay for human Paired Box 6 (PAX6) (AID 2282956); settings: HepG2 CIS-FACTORIAL PAX6 reporter transcription, RNA readout; actives raise or lower the signal
Paired box protein Pax-6 (Homo sapiens), sequence (P26367 whole entry, looked up): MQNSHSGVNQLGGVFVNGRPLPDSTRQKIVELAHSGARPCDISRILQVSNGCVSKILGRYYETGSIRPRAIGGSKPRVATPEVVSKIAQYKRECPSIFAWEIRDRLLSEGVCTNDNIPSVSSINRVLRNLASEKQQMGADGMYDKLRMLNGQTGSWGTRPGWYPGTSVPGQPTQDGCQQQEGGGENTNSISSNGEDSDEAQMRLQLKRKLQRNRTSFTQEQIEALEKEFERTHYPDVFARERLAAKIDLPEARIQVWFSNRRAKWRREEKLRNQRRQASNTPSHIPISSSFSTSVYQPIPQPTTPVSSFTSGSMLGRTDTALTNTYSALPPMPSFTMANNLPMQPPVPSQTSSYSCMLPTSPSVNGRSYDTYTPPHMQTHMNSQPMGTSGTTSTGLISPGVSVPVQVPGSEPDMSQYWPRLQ
Procedure, shortened: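 After twenty-four hours of chemical exposure, transfected HepG2 cells are harvested for RNA. Cis-promoter reporter transcripts are amplified, fluorescently labelled and sized by capillary electrophoresis, with gain and loss of signal scored against DMSO.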

[10] = ATG_PXRE_CIS: Attagene CIS-FACTORIAL HepG2 Assay for human Pregnane X Receptor Element (PXRE) (AID 2282957); settings: HepG2 Attagene CIS-FACTORIAL PXRE reporter, mRNA; actives raise or lower the signal
Procedure, shortened: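 HepG2 cells transiently transfected with cis-element-driven multiplexed reporter units; after 24 h chemical exposure, reporter mRNA measured by RT-PCR, 6-FAM labelling, HpaI digestion and capillary electrophoresis. Bidirectional fitting relative to DMSO.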

[11] = ATG_PPRE_CIS: Attagene CIS-FACTORIAL HepG2 Assay for human Peroxisome Proliferator-activated Response Element (PPRE) (AID 2282958); settings: HepG2 PPRE cis-element reporter, Attagene transcription factor profiling; actives raise or lower the signal
Procedure, shortened: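 Measured endpoint: PPRE-controlled reporter mRNA, detected by RT-PCR and capillary electrophoresis fluorescence, from transiently transfected HepG2 cells 24 h after dosing. Curves fitted in both directions using DMSO baseline.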

[12] = ATG_RORE_CIS: Attagene CIS-FACTORIAL HepG2 Assay for human RAR-related Orphan Receptor Element (RORE) (AID 2282959); settings: HepG2 Attagene cis-factorial RORE reporter, mRNA; actives raise or lower the signal
Procedure, shortened: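 Transiently transfected HepG2 reporter cells were treated 24 h. Reporter transcripts were detected by RT-PCR and capillary electrophoresis, with bidirectional fitting against DMSO.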

[13] = ATG_Sox_CIS: Attagene CIS-FACTORIAL HepG2 Assay for human SRY-box transcription factor (SOX) (AID 2282960); settings: HepG2 Attagene cis-factorial SOX reporter, mRNA; actives raise or lower the signal
Procedure, shortened: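 Gain- or loss-of-signal endpoint, fitted bidirectionally with DMSO as negative control. Based on reporter mRNA from transfected HepG2 cells harvested 24 h post-treatment and quantified via RT-PCR and capillary electrophoresis.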

[14] = biological target: Transcription factor Sp1 (Homo sapiens) (UniProt P08047); assay: ATG_Sp1_CIS: Attagene CIS-FACTORIAL HepG2 Assay for human Specificity Protein 1 (Sp1) (AID 2282961); settings: HepG2 Sp1 cis-reporter transcription, actives raise or lower the signal
Transcription factor Sp1 (Homo sapiens), sequence (P08047 whole entry, looked up, the tested form may be a part): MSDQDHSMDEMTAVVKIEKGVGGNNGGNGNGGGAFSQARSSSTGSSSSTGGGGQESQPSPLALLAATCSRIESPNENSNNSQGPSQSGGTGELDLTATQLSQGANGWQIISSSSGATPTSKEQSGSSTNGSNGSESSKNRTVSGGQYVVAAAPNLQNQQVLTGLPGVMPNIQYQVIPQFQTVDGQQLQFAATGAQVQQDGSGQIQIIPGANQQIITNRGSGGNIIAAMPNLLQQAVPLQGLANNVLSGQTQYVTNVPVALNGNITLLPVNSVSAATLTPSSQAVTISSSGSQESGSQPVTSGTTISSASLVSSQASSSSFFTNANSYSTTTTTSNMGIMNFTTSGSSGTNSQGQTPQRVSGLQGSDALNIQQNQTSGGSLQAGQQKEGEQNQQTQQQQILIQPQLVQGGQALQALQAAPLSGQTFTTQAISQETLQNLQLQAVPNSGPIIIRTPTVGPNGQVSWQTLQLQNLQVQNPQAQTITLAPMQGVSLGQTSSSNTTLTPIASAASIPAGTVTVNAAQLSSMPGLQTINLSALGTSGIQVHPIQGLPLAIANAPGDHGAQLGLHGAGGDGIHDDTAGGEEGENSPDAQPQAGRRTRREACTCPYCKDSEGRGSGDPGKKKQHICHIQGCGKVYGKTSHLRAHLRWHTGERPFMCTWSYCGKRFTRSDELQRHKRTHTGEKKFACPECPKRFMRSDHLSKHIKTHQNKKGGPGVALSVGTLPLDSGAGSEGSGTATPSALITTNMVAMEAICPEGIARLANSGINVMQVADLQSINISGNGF
Procedure, shortened: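 Endpoint reflects endogenous Sp1 transcriptional activity, not an exogenous fusion protein: HepG2 cells with transfected cis-regulated reporters, 24 h dosing, RT-PCR/capillary electrophoresis mRNA read-out, DMSO-normalised bidirectional fit.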

[15] = ATG_SREBP_CIS: Attagene CIS-FACTORIAL HepG2 Assay for human Sterol Regulatory Element Binding (SREBP) (AID 2282962); settings: HepG2 Attagene cis-factorial SREBP reporter, mRNA; actives raise or lower the signal
Procedure, shortened: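 Twenty-four hours after chemical dosing of transfected HepG2 cultures, reporter RNA was converted to cDNA, amplified, end-labelled with 6-FAM and resolved by capillary electrophoresis. Responses were fitted relative to DMSO.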

[16] = biological target: Signal transducer and activator of transcription 3 (Homo sapiens) (UniProt P40763); assay: ATG_STAT3_CIS: Attagene CIS-FACTORIAL HepG2 Assay for human Signal Transducer and Activator of Transcription 3 (STAT3) (AID 2282963); settings: HepG2, Attagene cis-factorial STAT3 reporter transcription; actives raise or lower the signal
Signal transducer and activator of transcription 3 (Homo sapiens), sequence (P40763 whole entry, looked up): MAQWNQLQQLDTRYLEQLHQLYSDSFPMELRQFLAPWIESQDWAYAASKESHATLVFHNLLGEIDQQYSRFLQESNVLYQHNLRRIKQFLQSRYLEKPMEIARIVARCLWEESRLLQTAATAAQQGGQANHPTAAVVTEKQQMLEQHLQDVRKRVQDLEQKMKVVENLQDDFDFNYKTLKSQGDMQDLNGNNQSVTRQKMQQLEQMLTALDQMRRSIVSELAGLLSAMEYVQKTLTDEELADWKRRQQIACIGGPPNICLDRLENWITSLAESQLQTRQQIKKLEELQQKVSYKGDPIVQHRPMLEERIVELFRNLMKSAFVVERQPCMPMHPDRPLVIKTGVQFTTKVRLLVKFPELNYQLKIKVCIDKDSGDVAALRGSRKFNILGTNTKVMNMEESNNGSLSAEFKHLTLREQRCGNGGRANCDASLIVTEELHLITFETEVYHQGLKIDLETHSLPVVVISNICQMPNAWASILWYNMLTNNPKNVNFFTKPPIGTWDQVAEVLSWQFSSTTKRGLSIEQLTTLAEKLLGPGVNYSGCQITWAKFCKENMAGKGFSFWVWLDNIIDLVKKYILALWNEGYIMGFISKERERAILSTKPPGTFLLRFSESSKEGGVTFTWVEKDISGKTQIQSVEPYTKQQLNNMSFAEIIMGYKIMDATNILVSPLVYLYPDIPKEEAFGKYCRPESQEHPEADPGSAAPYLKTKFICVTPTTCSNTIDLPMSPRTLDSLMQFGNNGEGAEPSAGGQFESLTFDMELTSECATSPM
Procedure, shortened: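 Endogenous STAT3-responsive cis-element activity was read in transiently transfected HepG2 cells after 24 h treatment. Reporter transcripts were quantified via RT-PCR and capillary electrophoresis, with DMSO as negative control and bidirectional curve fitting.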

[17] = ATG_TA_CIS: Attagene CIS-FACTORIAL HepG2 Assay for human TA Basal Promoter (AID 2282964); settings: HepG2 Attagene CIS-factorial TA basal promoter reporter; actives raise or lower the signal
Procedure, shortened: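 Transient MRTU transfection of HepG2 preceded 24 h compound exposure. Reporter mRNA levels were then read by RT-PCR with capillary electrophoresis, and this background-control endpoint was fitted bidirectionally to DMSO.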

[18] = ATG_TCF_b_cat_CIS: Attagene CIS-FACTORIAL HepG2 Assay for human T-Cell-Factor with beta-catenin (TCF/b-cat) (AID 2282965); settings: HepG2 TCF/beta-catenin cis-reporter transcription, actives raise or lower the signal
Procedure, shortened: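 Endogenous TCF/LEF activity read as reporter transcript level via RT-PCR and capillary electrophoresis fluorescence in transfected HepG2, 24 h exposure; gain or loss of signal fitted against DMSO controls.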

[19] = ATG_TAL_CIS: Attagene CIS-FACTORIAL HepG2 Assay for human TAL Basal Promoter (AID 2282966); settings: HepG2 Attagene cis-factorial TAL promoter reporter; actives raise or lower the signal;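 note: background control endpoint measuring basal TAL promoter reporter mRNA not a specific factor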
Procedure, shortened: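 HepG2 cells transiently transfected with multiplexed cis-promoter reporter units, dosed 24 h. Reporter mRNA quantified by RT-PCR, 6-FAM labelling, HpaI digestion and capillary electrophoresis; TAL basal promoter serves as background control, fitted bidirectionally versus DMSO.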

[20] = ATG_TGFb_CIS: Attagene CIS-FACTORIAL HepG2 Assay for human Transforming Growth Factor (TGF) (AID 2282967); settings: HepG2 Attagene CIS TGFb reporter, mRNA transcription; actives raise or lower the signal
Procedure, shortened: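 After a 24-hour incubation with compound, transfected HepG2 cells were lysed for RNA; reporter cDNA was amplified, fluorescently end-labeled and separated by CE. DMSO served as baseline for bidirectional fits.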

Measured: AC50

CCOC(OCC)C(=O)c1ccccc1
active: [10] 36.8 µM
inactive: [1] | [2] | [3] | [4] | [5] | [6] | [7] | [8] | [9] | [11] | [12] | [13] | [14] | [15] | [16] | [17] | [18] | [19] | [20]

O=C(C=C(O)C(F)(F)F)C(F)(F)F
inactive: [1] | [2] | [3] | [4] | [5] | [6] | [7] | [8] | [9] | [11] | [12] | [13] | [14] | [15] | [16] | [17] | [18] | [19] | [20]
active: [10] 99 µM

FC(F)(F)C1(F)C(F)(F)C(F)(F)C(F)(F)C(F)(C(F)(F)F)C1(F)F (stereo not given)
inactive: [1] | [2] | [3] | [4] | [5] | [6] | [7] | [8] | [9] | [10] | [11] | [12] | [13] | [14] | [15] | [16] | [17] | [18] | [19] | [20]

CCC(=O)C=Cc1ccc(OC)cc1
active: [1] 100 µM | [4] 62.7 µM | [5] 124 µM | [6] 145 µM | [7] 65.4 µM | [10] 26.9 µM | [13] 70.4 µM
inactive: [2] | [3] | [8] | [9] | [11] | [12] | [14] | [15] | [16] | [17] | [18] | [19] | [20]

NNC(=O)CCCCC(=O)NN
inactive: [1] | [2] | [3] | [4] | [5] | [6] | [7] | [8] | [9] | [10] | [11] | [12] | [13] | [14] | [15] | [16] | [17] | [18] | [19] | [20]

COc1ccc(C#N)cc1
inactive: [1] | [2] | [3] | [4] | [5] | [6] | [7] | [8] | [9] | [10] | [11] | [12] | [13] | [14] | [15] | [16] | [17] | [18] | [19] | [20]
